In PubChem BioAssay AID1159580 (chemical genetic matrix, 2015):
Where “and” joins values, the source holds several entries; their conditions need not be identical. Equal values may be shown once. The campaign covered roughly 5,500 compounds. About 2,000 (36%) were called active. Not shown: some 18% with an inconclusive outcome. No stated cut-off is given here; in the data, active means normalized growth mostly below about 0.91 (no sharp cut-off); inconclusive means no clear call, values can overlap the other calls; inactive means mostly above about 0.92. Some of the results follow.

Test: chemical genetic growth profiling, strain panel (AID 1159580);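 further: tested at 20 µM; growth read once vehicle control cultures reached saturation at 30 °C; 1 = growth at the plate median or of vehicle wells; lower values mean less growth of the strain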
Settings: S. cerevisiae deletion strains, growth OD

Measured: normalized growth

C[N+]12CCC(CC1)C(OC(=O)C(O)(c1ccccc1)c1ccccc1)C2 (configuration not stated)
inactive: locus YAL013W, strain DEP1, hits give low values 0.995 | locus YAL021C, strain ccr4, hits give low values 0.983 | locus YAL026C, strain drs2, hits give low values 1.01 | locus YAL030W, strain snc1, hits give low values 0.985 | locus YBL061C, strain skt5, hits give low values 0.968 | locus YBR009C, strain hhf1, hits give low values 0.989 | locus YBR021W, strain FUR4, hits give low values 0.99 | locus YBR023C, strain chs3, hits give low values 0.987 | locus YBR171W, strain sec66, hits give low values 0.957 | locus YBR229C, strain ROT2, hits give low values 0.989 | locus YBR231C, strain swc5, hits give low values 0.995 | locus YBR279W, strain paf1, hits give low values 0.985 | locus YCL011C, strain gbp2, hits give low values 0.951 | locus YCL016C, strain dcc1, hits give low values 0.956 | locus YCL029C, strain bik1, hits give low values 0.956 | locus YCL061C, strain MRC1, hits give low values 0.992 | locus YCL069W, strain vba3, hits give low values 0.998 | locus YCR088W, strain abp1, hits give low values 0.984 | locus YDL005C, strain med2, hits give low values 0.974 | locus YDL035C, strain GPR1, hits give low values 1.03 | locus YDL040C, strain nat1, hits give low values 0.993 | locus YDL074C, strain BRE1, hits give low values 0.975 | locus YDL101C, strain DUN1, hits give low values 0.975 | locus YDL134C, strain PPH21, hits give low values 0.981 | locus YDL185W, strain tfp1, hits give low values 0.974 | locus YDL192W, strain arf1, hits give low values 0.992 | locus YDR001C, strain nth1, hits give low values 0.978 | locus YDR069C, strain doa4, hits give low values 0.982 | locus YDR101C, strain arx1, hits give low values 0.971 | locus YDR137W, strain rgp1, hits give low values 0.975 | locus YDR150W, strain NUM1, hits give low values 0.996 | locus YDR159W, strain sac3, hits give low values 1.01 | locus YDR162C, strain NBP2, hits give low values 1 | locus YDR195W, strain ref2 0.983 | locus YDR297W, strain sur2, hits give low values 0.976 | locus YDR318W, strain mcm21, hits give low values 0.975 | locus YDR334W, strain swr1, hits give low values 0.938 | locus YDR335W, strain msn5, hits give low values 0.971 | locus YDR388W, hits give low values 0.984 | locus YDR392W, strain spt3, hits give low values 0.922 | locus YDR502C, strain sam2, hits give low values 0.987 | locus YEL003W, strain gim4, hits give low values 0.987 | locus YEL037C, strain rad23, hits give low values 0.988 | locus YEL061C, strain CIN8 (second series), hits give low values 0.987 | locus YEL061C, strain CIN8, hits give low values 0.993 | locus YER015W, strain faa2, hits give low values 0.987 | locus YER016W, strain bim1, hits give low values 0.989 | locus YER110C, hits give low values 0.975 | locus YER111C, strain swi4, hits give low values 0.987 | locus YER155C, strain BEM2 (second series), hits give low values 1.01 | locus YER155C, strain BEM2, hits give low values 0.983 | locus YER167W, strain BCK2, hits give low values 0.992 | locus YFR010W, strain ubp6, hits give low values 0.981 | locus YGL078C, strain dbp3, hits give low values 0.992 | locus YGL086W, strain mad1, hits give low values 1 | locus YGL167C, strain pmr1, hits give low values 0.976 | locus YGL173C, strain kem1, hits give low values 0.974 | locus YGL227W, strain vid30, hits give low values 0.979 | locus YGL240W, strain doc1, hits give low values 0.981 | locus YGL248W, strain PDE1, hits give low values 0.99 | locus YGL253W, strain hxk2, hits give low values 0.966 | locus YGR078C, strain PAC10, hits give low values 0.983 | locus YGR135W, strain pre9, hits give low values 0.971 | locus YGR229C, strain SMI1, hits give low values 1 | locus YGR252W, strain gcn5, hits give low values 1.09 | locus YHR013C, strain ard1, hits give low values 0.962 | locus YHR027C, strain rpn1, hits give low values 0.974 | locus YHR030C, strain SLT2, hits give low values 0.988 and 0.977 | locus YHR079C, strain IRE1 (second series), hits give low values 0.97 | locus YHR079C, strain IRE1, hits give low values 1 | locus YHR094C, strain hxt1, hits give low values 0.982 | locus YHR129C, strain ARP1, hits give low values 0.99 | locus YHR142W, strain chs7, hits give low values 0.944 | locus YHR200W, strain rpn10, hits give low values 0.979 | locus YIL066C, strain RNR3, hits give low values 0.983 | locus YIL073C, strain SPO22, hits give low values 0.972 | locus YIL125W, strain kgd1, hits give low values 0.994 | locus YIR030C, strain dcg1, hits give low values 0.971 | locus YJL092W, strain hpr5, hits give low values 0.985 | locus YJL095W, strain BCK1 (second series), hits give low values 0.981 | locus YJL095W, strain BCK1, hits give low values 0.967 and 0.963 | locus YJL115W, strain asf1, hits give low values 0.968 | locus YJL129C, strain trk1, hits give low values 0.974 | locus YJL134W, strain LCB3, hits give low values 0.994 | locus YJL154C, strain vps35, hits give low values 0.98 | locus YJL164C, strain tpk1, hits give low values 0.979 | locus YJL166W, strain qcr8, hits give low values 0.95 | locus YJL168C, strain set2, hits give low values 0.984 | locus YJL187C, strain SWE1 (second series), hits give low values 0.974 | locus YJL187C, strain SWE1, hits give low values 0.988 | locus YJR043C, strain POL32, hits give low values 0.99 | locus YJR066W, strain TOR1, hits give low values 0.987
